Measured values: PubChem BioAssay (NCATS)
Several values for one entry are separate records, joined by “and”; a condition that tells them apart may be missing. Equal values may be shown once. Results filed as inconclusive are left out. Activity calls are given as the source filed them. Unless noted, the call rests on the fitted dose curve; in most records, active means well fitted curve in the direction sought with a large enough effect; inconclusive means small, poorly fitted or top-dose-only effect, or another doubt; inactive means no such curve, though single readings can be large; an effect the other way counts as inactive or inconclusive.

Assays:
[1] = Cellular Toxicity (caspase-3) Hek293 (AID 664);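 further: cells exposed to compound for 16 h at 37 °C before readout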
Procedure, shortened: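 Cells plated, 5 hr at 37 °C; compounds added; 16 hr at 37 °C; Caspase-Glo 3/7 reagent, 20 min RT; luminescence read. Activation expressed relative to DMSO and 100 uM tamoxifen, AC50 by Hill model.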

[2] = Cellular Toxicity (caspase-3) Renal Proximal Tubule (AID 667); details: renal proximal tubule cells, at 91.7 µM (top of the series);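 further: cells exposed to compound for 16 hours at 37 °C before detection; 0% = DMSO basal and 100% = 10 µM staurosporine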
Procedure, shortened: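 In qHTS format, rat primary proximal tubule cells seeded at 1000 per well are exposed to compounds for 16 hours at 37 °C. An increase in Caspase-Glo 3/7 luminescence indicates caspase activation.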

[3] = MultiTox-Fluor Cytotoxicity Assay - LYMP1-001 - Live Cells (AID 947);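 further: 0% = DMSO only and full inhibition = tetraoctylammonium bromide control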
[4] = Cell Viability - LYMP1-003 - Assay at 40 hr (AID 964); further: nearly all actives have a fitted effect of over 60% in size; further: potency means the concentration at half of the fitted maximal effect
Procedure, shortened: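 Cells were seeded at 2500 per well and incubated 5 hr at 37 C. Compounds were added across a concentration series and left 40 hr at 37 C. CellTiter-Glo was added for 30 min at room temperature before luminescence reading.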

[5] = Cell Viability - LYMP2-011 (AID 969);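 further: cells exposed to compound for 24 hours; nearly all actives have a fitted effect of over 60% in size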; further: potency means the concentration at half of the fitted maximal effect;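 on viability change, negative = cytotoxic: 0% = DMSO only and full inhibition = 92 µM tetraoctylammonium bromide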
Procedure, shortened: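 2500 cells/well, 5 hr 37 C; compound added, 24 hr 37 C; CellTiter-Glo 30 min RT; luminescence. qHTS concentration-response, Hill-equation AC50. Tetraoctylammonium bromide positive control.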

[6] = Cell Viability - LYMP2-021 (AID 974);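 further: compound exposure lasts 24 hours at 37 °C; nearly all actives have a fitted effect of over 55% in size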; further: potency means the concentration at half of the fitted maximal effect
Procedure, shortened: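 Plate 2500 lymphoblastoid cells per well and incubate 5 hr at 37 C. Add compounds over a concentration range and incubate 24 hr at 37 C. Add CellTiter-Glo, wait 30 min at room temperature, read luminescence.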

[7] = Cell Viability - LYMP2-002 (AID 977);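 further: compound exposure lasted 24 h at 37 °C; plate controls were DMSO only for no effect and 92 µM tetraoctylammonium bromide for full effect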
Procedure, shortened: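 Cytotoxicity is scored as concentration-dependent loss of cellular ATP in a human lymphoblastoid line after 24 hr compound treatment at 37 C. AC50 is obtained by modelling concentration-response data with the Hill equation.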

[8] = molecular target: Vitamin D3 receptor (Homo sapiens) (UniProt P11473); assay: qHTS assay for small molecule agonists of vitamin D receptor signaling (AID 588543; calls by dose curve;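 further: 0% = DMSO basal and 100% = reference agonist control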)
Procedure, shortened: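 qHTS in agonist mode: compound titrations stimulate a VDR-driven β-lactamase reporter in HEK293T cells over 16 h at 37 °C. Response normalized to 50 nM 1α,25-dihydroxyvitamin D3 = 100%, DMSO = 0%; Hill fitting gives EC50 and maximal response.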

[9] = qHTS assay for small molecule agonists of the antioxidant response element (ARE) signaling pathway (AID 651741; active means well fitted activation curve with a large enough effect in the signal ratio; the % refers to the signal ratio; further: potency means the concentration at half of the fitted maximal effect)
Procedure, shortened: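 Quantitative HTS in HepG2 cells stably expressing an ARE-beta-lactamase reporter; 16 h compound exposure at 37 C, followed by 2 h room-temperature incubation with LiveBLAzer B/G FRET substrate and fluorescence measurement.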

[10] = molecular target: Peroxisome proliferator-activated receptor alpha (Homo sapiens) (UniProt Q07869); assay: qHTS assay for small molecule agonists of the peroxisome proliferator-activated receptor alpha (PPARalpha) signaling pathway (AID 651778); details: PathHunter PPARalpha complementation, chemiluminescence, 6 h; active compounds read high; further: % of control where 0% means no effect
Procedure, shortened: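 Chemiluminescence from complemented enzyme reported PPARalpha activation in cells after 6 hr of compound treatment at 37 C. The detection reagent was incubated for 60 min at room temperature, and compounds were scored as agonists.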

[11] = qHTS assay for cell viability of the p53RE-bla HCT-116 cell line (AID 743292); further: on the % scale 0 is the no-effect control and ±100 the full control effect; nearly all actives have a fitted effect of over 55% in size
Procedure, shortened: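 ATP-based luminescence, 16 h compound exposure at 37 C, p53RE-bla HCT-116 cells at 4,000/well.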

[12] = molecular target: Nuclear receptor subfamily 1 group I member 2 (Rattus norvegicus) (UniProt Q9R1A7); assay: qHTS assay for small molecule activators of the rat pregnane X receptor (rPXR) signaling pathway (AID 651751; call rule not given here; further: 0% is about no effect); details: rPXR reporter cells, luciferase (One-Glo), 24 h
[13] = Cell Viability - SH-SY5Y (AID 544); details: SH-SY5Y neuroblastoma cell viability; viability change, negative = cytotoxic: at 92.2 µM (top of the series);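 further: 0% = DMSO alone and -100% = 100 µM tamoxifen; nearly all actives have a fitted effect of over 55% in size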
Procedure, shortened: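 Luminescent ATP read-out (CellTiter-Glo) measures loss of viable SH-SY5Y neuroblastoma cells after 40 hr compound exposure at 37 °C. AC50 values derive from standard Hill modelling of qHTS concentration-response data.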

[14] = Cell Viability - LYMP2-023 (AID 975);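 further: cellular ATP measured by luciferase luminescence as viability proxy; cells exposed to compound for 24 hours at 37 °C; plate controls were DMSO only for no effect and 92 µM tetraoctylammonium bromide control for full effect; nearly all actives have a fitted effect of over 55% in size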
Procedure, shortened: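 2500 cells/well, 5 hr 37 C; cpd 24 hr 37 C; CellTiter-Glo, 30 min RT; luminescence. qHTS conc-response, Hill fit -> AC50. Pos ctrl tetraoctylammonium bromide.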

[15] = Cell Viability - LYMP2-018 (AID 985);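 further: compound exposure lasted 24 hr at 37 °C; nearly all actives have a fitted effect of over 50% in size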; further: potency means the concentration at half of the fitted maximal effect
Procedure, shortened: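 Luminescent ATP signal (CellTiter-Glo, read after 30 min at room temperature) reports viable cells after 24 hr compound treatment at 37 C. Concentration-response data were fitted to the standard Hill equation for AC50.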

[16] = Cell Viability - LYMP2-020 (AID 986); further: nearly all actives have a fitted effect of over 55% in size; further: potency means the concentration at half of the fitted maximal effect
Procedure, shortened: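 Luminescent ATP signal (CellTiter-Glo, 30 min at room temperature) is the read-out after 24 h compound treatment of lymphoblastoid cells at 37 C. AC50 values come from Hill-equation fits across concentrations.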

[17] = Cell Viability - LYMP2-026 (AID 989); further: nearly all actives have a fitted effect of over 50% in size; further: potency means the concentration at half of the fitted maximal effect
Procedure, shortened: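 Luminescent ATP signal (CellTiter-Glo, 30 min room temperature) measures viable lymphoblastoid cells after 24 hr compound treatment at 37 C. Decreased ATP reflects acute toxicity; AC50 values come from Hill-equation modeling.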

[18] = Cell Viability - LYMP1-002 - Assay at 40 hr (AID 994);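 further: 0% = DMSO only and full inhibition = 92 µM tetraoctylammonium bromide; nearly all actives have a fitted effect of over 60% in size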
Procedure, shortened: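 Luminescent ATP signal served as the viability readout, with decreases taken as toxicity. Cells were treated with compounds across a concentration range for 40 hours at 37 C, and AC50 values came from standard Hill modeling.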

[19] = molecular target: Peroxisome proliferator-activated receptor gamma (Homo sapiens) (UniProt P37231); assay: qHTS assay for small molecule agonists of peroxisome proliferator-activated receptor gamma signaling (AID 588536; active means well fitted curve in the direction sought with a large enough effect in the signal ratio, with a control signal flat, not every such curve was filed as active; the % refers to the signal ratio;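 further: 0% = DMSO basal wells and 100% = rosiglitazone at 2 µM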)
Procedure, shortened: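 Test agents, titrated, stimulated HEK293 UAS-bla cells overnight (16 h, 37 C). Substrate CCF4 was then added for two hours at room temperature before fluorescence reading.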

7G8 = assay: qHTS profiling for inhibitors of Plasmodium falciparum proliferation (AID 504749);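 further: 0% = DMSO vehicle and full inhibition = artemisinin control; nearly all actives have a fitted effect of over 60% in size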; details: P. falciparum in erythrocytes, SYBR Green DNA, 72 h; series mostly up to 12.8 µM
Procedure, shortened: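 Infected RBCs, 0.3% parasitemia/2.5% Hct final; cpd 72 h, 37 C, 5% CO2; lysis buffer with saponin/triton/SYBR Green I, o/n RT dark; FI 485/535; norm. to artemisinin (0.29 uM) and DMSO.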

[20] = primary cells freshly taken from rat, solvent-only wells 0%, staurosporine 100% unless noted

Sequence of Peroxisome proliferator-activated receptor alpha (Homo sapiens) (Q07869 whole entry, looked up): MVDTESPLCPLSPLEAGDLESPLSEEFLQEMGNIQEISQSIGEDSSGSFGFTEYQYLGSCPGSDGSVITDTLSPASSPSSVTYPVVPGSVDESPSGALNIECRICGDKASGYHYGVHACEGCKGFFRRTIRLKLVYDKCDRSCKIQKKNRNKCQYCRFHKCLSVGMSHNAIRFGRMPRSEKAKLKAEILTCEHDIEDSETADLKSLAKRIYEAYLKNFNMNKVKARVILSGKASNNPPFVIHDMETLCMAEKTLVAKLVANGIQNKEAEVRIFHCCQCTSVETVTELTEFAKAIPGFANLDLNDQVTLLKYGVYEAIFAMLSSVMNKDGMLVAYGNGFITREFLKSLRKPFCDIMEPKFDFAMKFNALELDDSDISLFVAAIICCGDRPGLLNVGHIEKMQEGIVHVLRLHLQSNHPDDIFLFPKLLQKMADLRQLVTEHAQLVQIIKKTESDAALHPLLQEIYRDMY
Sequence of Vitamin D3 receptor (Homo sapiens) (P11473 whole entry, looked up): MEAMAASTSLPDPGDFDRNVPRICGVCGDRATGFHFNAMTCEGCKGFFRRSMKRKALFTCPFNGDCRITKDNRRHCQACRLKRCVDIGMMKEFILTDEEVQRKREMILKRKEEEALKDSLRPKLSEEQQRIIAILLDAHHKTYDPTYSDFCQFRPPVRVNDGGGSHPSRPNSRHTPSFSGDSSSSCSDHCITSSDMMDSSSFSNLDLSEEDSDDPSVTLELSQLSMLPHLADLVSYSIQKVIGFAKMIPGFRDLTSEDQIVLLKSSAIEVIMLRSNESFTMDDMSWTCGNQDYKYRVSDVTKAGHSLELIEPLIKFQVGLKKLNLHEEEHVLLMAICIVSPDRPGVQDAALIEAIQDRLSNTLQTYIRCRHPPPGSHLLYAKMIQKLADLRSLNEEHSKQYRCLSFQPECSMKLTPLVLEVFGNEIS
Sequence of Peroxisome proliferator-activated receptor gamma (Homo sapiens) (P37231 whole entry, looked up): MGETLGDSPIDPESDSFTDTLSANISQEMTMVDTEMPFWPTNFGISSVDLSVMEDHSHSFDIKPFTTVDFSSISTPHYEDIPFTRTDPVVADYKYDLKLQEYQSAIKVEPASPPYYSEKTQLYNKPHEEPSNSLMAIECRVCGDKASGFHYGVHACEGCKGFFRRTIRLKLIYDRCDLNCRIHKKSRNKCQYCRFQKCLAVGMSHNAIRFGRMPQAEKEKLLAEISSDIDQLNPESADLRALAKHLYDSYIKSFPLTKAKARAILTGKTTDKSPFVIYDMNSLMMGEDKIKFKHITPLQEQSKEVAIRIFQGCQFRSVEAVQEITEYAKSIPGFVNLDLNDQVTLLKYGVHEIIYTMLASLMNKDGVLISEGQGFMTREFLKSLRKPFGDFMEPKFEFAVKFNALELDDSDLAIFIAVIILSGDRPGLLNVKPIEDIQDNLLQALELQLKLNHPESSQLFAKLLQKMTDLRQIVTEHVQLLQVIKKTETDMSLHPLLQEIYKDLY
Sequence of Nuclear receptor subfamily 1 group I member 2 (Rattus norvegicus) (Q9R1A7 whole entry, looked up): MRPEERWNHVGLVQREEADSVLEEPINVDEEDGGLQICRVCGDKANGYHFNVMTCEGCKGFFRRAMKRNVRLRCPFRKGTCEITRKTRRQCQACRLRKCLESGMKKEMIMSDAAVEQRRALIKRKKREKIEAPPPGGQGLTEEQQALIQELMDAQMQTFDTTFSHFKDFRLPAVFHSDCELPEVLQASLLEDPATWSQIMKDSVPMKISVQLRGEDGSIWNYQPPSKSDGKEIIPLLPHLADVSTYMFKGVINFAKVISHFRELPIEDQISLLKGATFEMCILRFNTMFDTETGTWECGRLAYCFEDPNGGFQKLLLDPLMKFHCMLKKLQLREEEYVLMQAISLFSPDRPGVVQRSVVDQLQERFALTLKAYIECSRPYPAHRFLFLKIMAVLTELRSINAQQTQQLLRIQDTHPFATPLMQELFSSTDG

CCOCN(C(=O)CCl)c1c(C)cccc1CC
active: Potency [4] 50.1 µM | Potency [5] 50.1 µM | Potency [6] 50.1 µM | Potency [9] 7.5 µM and 7.7 µM
inactive: outcome [1] | caspase-3 activation [2, 20] 0.858% | Potency [3] | Potency [7] | outcome [8] | max response [10] -0.344% and -1.51% | Potency [11] | max response [12] -4.5% and -5.56%

C=CCc1ccc2c(c1)OCO2
inactive: Potency [13] | outcome [1] | caspase-3 activation [2, 20] -2.37% [at 91.7 µM] | Potency [3] | Potency [4] | Potency [5] | Potency [6] | Potency [14] | Potency [7] | Potency [15] | Potency [16] | Potency [17] | Potency [18] | outcome [19] | outcome [8] | max response [10] -3.48% | Potency [11] | max response [12] 3.14%

CCc1cccc(CC)c1N(COC)C(=O)CCl
active: Potency [15] 39.8 µM | Potency [16] 50.1 µM | Potency [9] 13.3 µM and 24.3 µM
inactive: outcome [1] | caspase-3 activation [2, 20] 1.3% | Potency [3] | outcome [19] | outcome [8] | max response [10] -2.24% and -0.952% | Potency [11] | max response [12] -3.94% and -1.3%

ClC(Cl)=C(c1ccc(Cl)cc1)c1ccc(Cl)cc1
inactive: Potency [13] | outcome [1] | caspase-3 activation [2, 20] -10.4% [at 91.7 µM] and -6.37% [at 91.7 µM] | Potency [3] | Potency [4] | Potency [5] | Potency [6] | Potency [14] | Potency [7] | Potency [15] | Potency [16] | Potency [17] | Potency [18] | outcome [19] | outcome [8] | max response [10] 21.8% and 11.7% and 4.05% | max response [12] 1.57% and 5.61% and 0.401%
active: Potency [9] 66.8 µM

C/C=C/c1ccc2c(c1)OCO2
inactive: Potency [13] | outcome [1] | caspase-3 activation [2, 20] -4.01% [at 91.7 µM] | Potency [3] | Potency [4] | Potency [5] | Potency [6] | Potency [14] | Potency [7] | Potency [15] | Potency [16] | Potency [17] | Potency [18] | outcome [19] | outcome [8] | max response [10] -6.18% | Potency [11] | max response [12] 0.551%

C[N+]1([O-])[C@@H]2CC(OC(=O)[C@@H](CO)c3ccccc3)C[C@@H]1[C@H]1O[C@H]12 (stereo not given in full)
inactive: Potency (7G8)

ClC1=C(Cl)C2(Cl)C3C4C=CC(C4)C3C1(Cl)C2(Cl)Cl (stereo not given)
inactive: Potency [13] | caspase-3 activation [2, 20] -0.505% [at 91.7 µM] | Potency [18] | outcome [19] | outcome [8] | max response [12] 5.53%
active: Potency [6] 63.1 µM | Potency [16] 50.1 µM | Potency [17] 50.1 µM | Potency [9] 66.8 µM

CNC(=O)O/N=C/C(C)(C)SC
active: Potency [9] 27.3 µM
inactive: Potency [13] | outcome [1] | Potency [3] | Potency [4] | Potency [5] | Potency [14] | Potency [7] | Potency [15] | Potency [17] | Potency [18] | outcome [19] | max response [10] 4.62% and -1.35% and -3.37% | Potency [11]

O=C(O)COc1ccc(Cl)cc1Cl
active: Potency [9] 48.6 µM
inactive: Potency [13] | outcome [1] | caspase-3 activation [2] 4.86% | caspase-3 activation ([2]; primary cells freshly taken from rat, solvent-only wells 0%, staurosporine 100%) 3.32% | Potency [3] | Potency [4] | Potency [5] | Potency [6] | Potency [14] | Potency [7] | Potency [15] | Potency [16] | Potency [17] | Potency [18] | outcome [8] | Potency [11] | max response [12] -0.13% [middle of 4 runs]
